In the library only some 0.43% were active in any assay of this set; here they are far more common.
PKA-R1A act = activators of PKA-R1A holoenzyme, primary screen, biochemical, fluorescence polarization, Cy5-IP20, bovine R1A, mouse PKAc; cAMP-dependent protein kinase type I-alpha regulatory subunit (Bos taurus) + …; PKA-R1A dissociation; scaled: DMSO 0%, 113 µM cGMP 100%; activation, % at 11.4 µM; 340,000 tested, 0.083% active; AID 504707, 2011;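 active means percent activation above the mean of all tested compounds plus 3 SD, cut at about 19% in these data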;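 further: higher means more PKAc released from R1A so a rise in polarization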
HDAC3 inhib = HDAC3 deacetylase inhibitors, primary screen, biochemical, fluorescence, cell-free homogeneous. Histone deacetylase 3 (Homo sapiens), O15379. recombinant HDAC3, fluorogenic peptide/trypsin coupled. inhibition, % at 8.3 µM. 320,000 tested, 0.15% active; in the data active means inhibition above about 26%, passing the limit was not always enough
Rtt109 Vps75 = inhibitors of C. albicans Rtt109/Vps75 HAT, primary screen, biochemical, ThioGlo CoA-SH fluorescence, plate reader. 330,000 tested, 0.16% active. Histone acetyltransferase RTT109 (Candida albicans (strain SC5314 / ATCC MYA-2876)), …. purified Rtt109/Vps75, 4 h. inhibition, % at 34.9 µM;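 active means inhibition of at least 50% in every replicate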
PKA-R2B act = activators of PKA-R2B holoenzyme, primary screen, biochemical, fluorescence polarization, Cy5-IP20, human | cAMP-dependent protein kinase catalytic subunit beta (Homo sapiens) + cAMP-dependent … | PKA-R2B holoenzyme dissociation; R2B truncated from residue 108, S112A mutant; 0% DMSO only, 100% 113 µM cGMP | activation, % at 11.4 µM | 340,000 tested, 0.079% active;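 active means activation above a cutoff set at the mean over all compounds plus 3 SD, cut at about 18% in these data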;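 further: higher means more holoenzyme dissociation and a rise in polarization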
Target sequence (P31323 whole entry, looked up, other chains not shown, the tested form may be a part): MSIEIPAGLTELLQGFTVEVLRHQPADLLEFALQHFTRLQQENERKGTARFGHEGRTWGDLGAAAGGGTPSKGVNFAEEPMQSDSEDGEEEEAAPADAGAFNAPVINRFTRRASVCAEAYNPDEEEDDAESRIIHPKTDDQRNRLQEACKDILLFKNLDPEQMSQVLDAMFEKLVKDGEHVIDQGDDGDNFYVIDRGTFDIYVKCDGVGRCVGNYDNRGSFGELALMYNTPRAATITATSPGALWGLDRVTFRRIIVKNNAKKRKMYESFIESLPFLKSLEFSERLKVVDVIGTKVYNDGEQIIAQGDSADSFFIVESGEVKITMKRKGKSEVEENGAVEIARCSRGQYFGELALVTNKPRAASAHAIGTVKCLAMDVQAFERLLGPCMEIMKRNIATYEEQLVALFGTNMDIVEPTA
* hit, by the source's call; nt = no result given.

SMILES	PKA-R1A act	HDAC3 inhib	Rtt109 Vps75	PKA-R2B act
CCNC(=O)n1nccc1C(C)Oc1cccc(C(F)(F)F)c1 (stereo not drawn)	-5.1	9.2	0.7	-10.2
Cn1c(N)c(C(=O)COC(=O)c2ncc(Cl)c(Cl)c2Cl)c(=O)n(C)c1=O	-1.2	5.7	-1.0	-5.5
O=C(Nc1ccccc1O)c1ccc2c(c1)C(=O)N(Cc1ccco1)C2=O	-8.3	40.8*	-7.6	2.1
CN=C(Nc1cc(C)nn1CCC#N)c1ccccc1	9.2	-1.7	28.3	2.5
Cn1c(=O)[nH]c(=O)c2c1nc(SCC(=O)O)n2CCc1ccccc1	-10.4	36.8*	2.4	1.9
Cn1c(=O)c2c(nc(NC3CCCCC3)n2CC(=O)C23CC4CC(CC(C4)C2)C3)n(C)c1=O	-2.7	2.1	56.5*	-8.1
CC(=O)c1c(C)nn(C(=O)c2cccs2)c1C	-18.9	40.9*	0.2	-12.1
O=C(Nc1ccc2oc(-c3ccncc3)nc2c1)c1ccc2c(c1)OCO2	-2.0	-7.2	6.5	-10.1
Cc1ccc2nc(N(CCCN(C)C)C(=O)c3sc4ccccc4c3Cl)sc2c1	4.0	3.1	54.8*	3.1
COc1ccc(N2CC(C(=O)N/N=C/c3cc([N+](=O)[O-])ccc3O)CC2=O)cc1 (stereo not drawn)	-1.6	6.0	6.8	-3.0
Cc1ccc(OCC(=O)NCCNC(=O)c2cccnc2)cc1C	5.3	-6.8	7.9	-2.8
CN(C)c1ccc(NC(=O)COC(=O)c2ccc3c(c2)OCO3)cc1	-0.9	33.4*	4.4	6.7
CCOc1ccc(Oc2c(/C=N/NC(=O)COc3ccccc3OC)c(C)nn2-c2ccccc2)cc1	2.5	27.5*	-0.5	-0.6
CCn1c(C)c(CS(=O)(=O)c2ccccc2)[nH]c1=O	-13.5	-7.8	118.8*	1.3
O=C(c1cccc2ccccc12)n1nnc2ccccc21	nt	10.7	nt	nt
CCC(=O)N(CC(=O)Nc1sc(C)c(C)c1C(N)=O)C1CCCCC1	-2.1	4.9	1.8	-7.4
CCCC(=O)Nc1ccc(C(=O)n2nnc3ccccc32)cc1	-5.3	75.2*	-2.7	-8.9
COc1ccc(N2CCN(c3ncnc4scc(-c5ccc(C)cc5)c34)CC2)cc1	-12.6	-2.8	51.9*	-0.8
CC1CCN(c2nc(-c3cccnc3)nc3scc(-c4ccccc4)c23)CC1	6.6	-9.8	-1.8	6.1
COc1cc(C(=O)Nc2ccncc2)cc(OC)c1OC	-3.5	0.2	-4.5	-6.0
CC1CCN(c2nc(CN3CCCCC3)nc3scc(-c4ccccc4)c23)CC1	3.5	8.2	61.0*	4.7
COC(=O)C(/C=N/OCc1ccc([N+](=O)[O-])cc1)NC(=O)c1ccccc1 (stereo not drawn)	2.6	43.7*	-6.9	4.0
CCCC[n+]1c(C)sc2ccc(C)cc21	-7.1	2.7	3.6	-7.1
CCCCOc1ccc(C2C(C(=O)c3ccc(C)o3)=C(O)C(=O)N2Cc2ccco2)cc1 (stereo not drawn)	-10.8	5.8	55.5*	-6.7
COc1cc(SC)ccc1C(=O)N1CCN(c2ccccc2F)CC1	-1.4	2.3	5.9	-5.2
SMILES	PKA-R1A act	HDAC3 inhib	Rtt109 Vps75	PKA-R2B act
COc1c(C(CC(C)C)OC(C)=O)ccc2c1C(=O)OCc1cc(C)cc(O)c1O2 (stereo not drawn)	-14.4	33.9*	2.7	-13.2
NC(=O)CC(NC(=O)Cc1ccc(Br)cc1)c1ccc(N2CCC(Cc3ccccc3)CC2)c([N+](=O)[O-])c1 (stereo not drawn)	-14.0	-31.1	1.1	4.1
Cc1nn(-c2ccccc2)c(C)c1-c1nnc(-c2c(C)nn(-c3ccccc3)c2C)o1	4.2	-4.3	-6.1	-2.8
CC(C)NC(=O)c1onc(CSc2ccc(F)cc2)c1C(=O)NC(C)C	-0.3	1.7	-6.7	0.8
Cc1cccc(CN2C(=O)N/C(=C/c3cc(C)n(-c4ccccn4)c3C)C2=O)c1	-7.0	15.2	12.6	-2.1
COc1ccc2[nH]c(=O)c(CN(Cc3nnnn3Cc3ccc(F)cc3)CC3CCCO3)cc2c1 (stereo not drawn)	-5.8	-3.3	-14.2	-1.9
CC(=O)c1ccccc1OC(=O)c1ccc([N+](=O)[O-])o1	-2.9	0.2	57.7*	-4.6
O=C(Nc1ccccc1)C1=C[C@@H](c2ccccc2)C[C@@H](OCc2ccc(CO)cc2)O1	-0.4	-3.8	-5.4	-12.0
O=C(CCCCCNC(=S)Nc1ccccc1)C[N+](=O)[O-]	-12.2	28.8*	nt	-6.3
O=C(Nc1ccccc1)c1ccccc1NC(=O)c1ccccc1[N+](=O)[O-]	-9.6	17.8	50.5*	-2.6
O=C(Nc1ccc2oc(-c3ccncc3)nc2c1)c1ccc2c(c1)OCCO2	5.1	-0.2	57.2*	-1.2
CCOC(=O)C1CCN(c2cc(=O)n(-c3ccc(OC)cc3)c(=O)[nH]2)CC1	11.7	-5.9	4.3	15.6
O=C(NNC(=O)c1ccccc1[N+](=O)[O-])c1ccc(NC(=O)c2ccccc2)cc1	-15.3	5.1	-3.6	-1.0
Cc1cc(C)c2c(=O)n(CC(=O)Nc3ccc(Br)c(C)c3)sc2n1	-3.2	0.8	5.6	-2.6
COc1ccc2c(c1OC)C(=O)N(C(C)C(=O)O)C2=O (stereo not drawn)	-2.0	3.6	nt	-0.7
O=C(C1CCCO1)N1CCN(Cc2c(O)ccc3ccccc23)CC1 (stereo not drawn)	6.3	-7.6	142.0*	-16.8
CN(C)c1ccc(/C=C/c2ccc3c4ccccc4ccc3[n+]2-c2ccccc2)cc1	13.3	nt	64.3*	12.1
CC(C)C(=O)Nc1nnc(CCN2CCCCC2)s1	1.8	0.8	52.1*	-9.4
Cc1cc(/C=C2/NC(=O)N(Cc3ccccc3F)C2=O)c(C)n1-c1ccccn1	-2.8	44.1*	-0.5	4.6
CCOC(=O)Cc1nnc(NC(=O)CSc2nnc3c4ccccc4n(C(C)C)c3n2)s1	-3.9	6.7	2.8	-2.3
O=C(Oc1ccc(Cl)cc1N1C(=O)CCC1=O)c1ccco1	-4.5	34.1*	0.2	5.5
Cn1cc(Br)c(NC(=O)/C=C/C(=O)O)n1	4.6	-7.5	-2.2	8.6
CCCCCCSc1ccc([C@@H]2[C@@H]3C(=O)N(C)C(=O)[C@@H]3[C@]3(C(=O)OC)CCCCN23)cc1OC	11.1	36.1*	-10.7	-3.2
COc1cc(/C=N/n2cnnc2)ccc1OC(=O)c1ccco1	-3.9	27.3*	nt	-4.0
COc1ccc(-[n+]2c(C)cc(/C=C3\Sc4ccccc4N3C)cc2C)cc1	6.2	19.0	74.0*	5.3
CCOc1ccc(Oc2c(/C=N/NC(N)=O)c(C)nn2-c2ccccc2)cc1	8.5	6.0	9.1	-2.8
C#CCOC(=O)c1ccccc1C(=O)n1nnc2ccccc21	0.8	93.9*	-2.6	-3.2
CCCCCCCCn1ccc(=N)cc1	13.5	4.7	-2.5	-6.8
O=c1[nH]c(CS(=O)(=O)c2ccccc2)nc2ccccc12	0.9	-5.4	-6.1	2.9
